# Marburg entry inh = qHTS for inhibitors of binding or entry into cells for Marburg Virus | Potency, µM (highest dose often 37.8 µM), without a hit: at the top dose activity change, negative = inhibition, hits mostly inhibitors | hit rate 1.8% among 300,000 | Marburg virus pseudotyped entry inhibition, cell reporter; calls by dose curve; tested in HEK293 cells; further: potency means the concentration at half of the fitted maximal effect
# HCMV antiviral = qHTS Assay for inhibitors of the human cytomegalovirus (HCMV); HFF cells, HCMV-luciferase reporter, 72 h; active compounds read low; activity change, negative = inhibition, % at 57.5 µM; hit rate 4.5% among 410,000; AID 1259415, 2018; in the data active means activity change below about -60%; inconclusive means no clear call, values can overlap the other calls; inactive means above about -39%
#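 Human foreskin fibroblasts infected with luciferase-reporter HCMV at MOI 1 PFU/cell, compounds at two doses. Luciferase measured 72 h post infection; normalized to buffer-only basal and Salinomycin (10uM) controls.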
# FMDV antiviral = High Throughput Screening for Foot and Mouth Disease Virus Antivirals. Potency, µM (titrated, usually from 57.9 µM), for inactives: at the top dose activity change, negative = inhibition, hits mostly inhibitors. AID 1159524, 2015. hit rate 1.2% among 410,000. FMDV antiviral cell-based qHTS; calls by dose curve; tested in HEK293T cells; further: read-out not given here; potency means the concentration at half of the fitted maximal effect; nearly all actives have a fitted effect of over 45% in size
# Lassa entry inh = qHTS for Inhibitors of binding or entry into cells for Lassa Virus; hit rate 1.2% among 300,000; Potency, µM (doses to about 37.9 µM), for the others: at the top dose activity change, negative = inhibition, hits mostly inhibitors; Lassa virus pseudotype entry inhibition, cell reporter; calls by dose curve; tested in HEK293 cells; further: potency means the concentration at half of the fitted maximal effect; nearly all actives have a fitted effect of over 50% in size
# Starred values were filed as active, the others as inactive; u = inconclusive; x = no result given; + = active, no number; [ ] = remark or other dose. This is a sample that favours compounds with a hit; in the whole collection about 6.2% have one here. On the % scale 0 is the no-effect control and ±100 the full control effect.
SMILES,Marburg entry inh,HCMV antiviral,FMDV antiviral,Lassa entry inh
CCOC(=O)c1cnc2c(C)cc(Cl)cc2c1N1CCN(C)CC1,4%,-62*,-23%,11%
CN(C)c1ccc(C=c2c3ccccc3n3c2cc(-c2ccccc2)[n+]3C)cc1,2.8µM*,-99*,16µM*,2.8µM*
O=C(Cc1ccc(F)cc1)Nc1nccs1,x,3,31%,x
COc1ccccc1C(CNC(=O)C(CCSC)NC(=O)c1ccccc1Cl)N1CCCC1 (stereo not given),2.8µM*,10,-6%,6%
COCCN(C)C(=O)c1cnn(-c2ncc3c(n2)-c2ccccc2CCC3)c1C1CC1,x,x,43%,x
CCOc1ccc(NC(=O)c2ccc3c(=O)n(-c4ccc(OC)cc4OC)c(=S)[nH]c3c2)cc1,x,-82*,x,x
Cc1nnsc1C(=O)N/N=C/c1ccccc1,u,-9,2%,1%
O=C(Nc1ccc(Br)cc1)c1cccc(S(=O)(=O)Nc2ccccn2)c1,u,-19,3%,-25%
COc1ccc(Cn2cc(C(=O)c3ccc(OC)cc3)c(=O)c3cc4c(cc32)OCCO4)cc1,-17%[46.1 µM],u,-12%,u
C=CCOC(=O)N[C@H](C(C(=O)OC)=C(C)NCc1ccccc1)c1cccc(C(F)(F)F)c1,3%[14.2 µM],x,x,u
O=C1NC(=Nc2cccc([N+](=O)[O-])c2)SC1(CO)CO,3%[46.1 µM],-65*,-21%,7%[46.1 µM]
CCOC(=O)c1c(NC(=O)C(Sc2ccccc2)c2ccccc2)sc(C(N)=O)c1C (stereo not given),-30%,17,u,u
CCOC(=O)c1sc(N)c(C(=O)Nc2ccccc2OC)c1C,u,6,-17%,2.5µM*
COc1ccccc1NC(=O)CCCCCN1C(=O)c2cccc([N+](=O)[O-])c2C1=O,x,1,-10%,x
CC(C)c1ccc(C2Sc3ccccc3NC3=C2C(=O)c2ccccc23)cc1 (stereo not given),u,-100*,7.9µM*,18%[46.1 µM]
Cc1ccc(C(O)(C(=O)NNc2ccccn2)c2ccc(C)cc2)cc1,-6%[46.1 µM],u,-18%,-9%
CCOC(=O)c1ccc(NC(=O)CCc2nc(-c3ccccc3Cl)no2)cc1,u,-33,-9%,u
COc1ccc(CCNc2ncnc3sccc23)cc1OC,u,-89*,28µM*,u
Cn1c(Cl)nc2ccccc21,2%,32,0%,13%
CC(=O)c1ccc(N2CCN(S(=O)(=O)c3cc(-c4onc(C)c4C)ccc3C)CC2)cc1,x,-67*,u,-6%[46.1 µM]
COc1ccc(/C=C/C(=O)Nc2ccccc2C(F)(F)F)cc1OC,5%,4,0%,u
O=C(c1ccoc1)N1CCN(c2cc(-c3ccco3)nc3cc(-c4ccccc4)nn23)CC1,x,-73*,u,x
Cc1ccc(CNC(=O)c2cn(C)c3ccc(S(=O)(=O)N4CCC(C)CC4)cc3c2=O)cc1,3%[46.1 µM],8,-13%,16%[46.1 µM]
Cc1ccc2c(CNCc3ccc(C)o3)c(C(=O)O)n(Cc3ccc(F)cc3)c2c1,x,-33,-6%,-21%[46.1 µM]
Cc1ccc(C)c(N2CCN(C(=O)C3CCN(c4nnc(N5CCCC5=O)s4)CC3)CC2)c1,u,-30,25µM*,u
SMILES,Marburg entry inh,HCMV antiviral,FMDV antiviral,Lassa entry inh
Cc1ccc(Nc2nc(-c3ccc(S(=O)(=O)N4CCOCC4)cc3)cs2)cc1Cl,u,-74*,u,-5%
COCCN1C(=O)NC(CCc2ccccc2)C(C(C)=O)=C1C (stereo not given),5%[14.2 µM],x,x,x
COc1cc(OC)c(NC(=O)C2CCCN(c3ncnc4c3nc3n4CCCCC3)C2)cc1Cl (stereo not given),x,7,u,u
O=C(Nc1ccc(-c2csc(-c3ccccc3)n2)cc1)c1ccccc1Cl,u,-67*,x,-18%
CCCOc1ccc(C(=O)C(CN2CCCC2)c2ccccc2)cc1 (stereo not given),u,-82*,18µM*,u
CCCCNC(=O)CCn1c(=O)c2ccccc2n(Cc2ccccc2C#N)c1=O,0%[46.1 µM],3,-3%,-4%[46.1 µM]
O=C(c1cccs1)N1CCN(C(=O)c2cccs2)C1=S,u,u,35µM*,u
COCCN1C(=NCCc2cccnc2)NC(c2ccccc2)C(C(=O)OC)=C1C (stereo not given),54%[14.2 µM],x,x,-21%[14.3 µM]
O=C(Nc1nc2ccccc2s1)C1CCN(S(=O)(=O)c2cc([N+](=O)[O-])ccc2Cl)CC1,x,0,35µM*,x
Cc1c(Cl)cccc1NC(=O)Cn1c(=O)nc(-c2ccccc2)c2ccccc21,x,-87*,10µM*,-5%[46.1 µM]
Cc1ccc2c(c1)S/C(=C/c1ccc[n+](CCO)c1)N2C,u,-95*,u,x
COc1ccc(C(=O)c2cn(Cc3ccccc3F)c3ccc(F)cc3c2=O)cc1,-5%[46.1 µM],u,-16%,u
CCn1c(COc2ccc(=O)n(-c3ccccc3)n2)nnc1SCc1ccccc1C,-20%,-65*,-20%,-16%
CCCc1nnc2c(N(C)S(=O)(=O)c3ccc(C)cc3)nc3ccccc3n12,-3%,-69*,-10%,0%
Cc1ccc(C(=O)NC2=NCCS2)cc1,-1%,94,x,x
O=C(c1cc(F)ccc1F)C1CCCN(Cc2cccn2-c2ccccn2)C1 (stereo not given),x,-32,18%,x
COc1cccc(CNC(=O)c2[nH]c3cc(C)ccc3c2Sc2ccccc2)c1,-23%[46.1 µM],-63*,6%,-8%[46.1 µM]
COc1ccc(Br)cc1CC1C(=O)Nc2ccccc21 (stereo not given),u,-74*,u,-2%[46.1 µM]
O=C(c1cccc(F)c1)N1CCC2(CCN(Cc3cc(C(F)(F)F)cc(C(F)(F)F)c3)CC2)CC1,x,x,-15%,x
CCc1ccc(NC(=O)c2ccc3c(O)c(S(=O)(=O)c4ccccc4)c(=O)[nH]c3c2)cc1,x,-2,-17%,1%[46.1 µM]
COc1ccc(NC(=O)CCNS(=O)(=O)c2ccc3c(c2)CC(C)N3C(=O)C2CC2)cc1 (stereo not given),x,-25,12%,x
CCCC(=O)Nc1cc(C)c(NC(=O)c2ccncc2)cn1,3%,-5,7%,2.8µM*
Cc1c(C(=O)NCC2CC2)sc2ncnc(NCCN3CCCCC3)c12,x,x,-20%,x
Cc1cccc(-c2nc3c4ccccc4nc(N4CCN(c5cccc(Cl)c5)CC4)n3n2)c1,u,-62*,-18%,x
Cc1ccc(Sc2ccc(N3CCCC(C(=O)Nc4ccc(Cl)cc4)C3)nn2)cc1 (stereo not given),-23%[46.1 µM],-23,7%,u
Cc1cccc(Oc2cc(NC(=O)c3ccccc3)cc([N+](=O)[O-])c2)c1,u,-64*,u,u
Cc1cccc(N2CCN(c3ncnc4c3cnn4-c3ccc(Cl)cc3)CC2C)c1 (stereo not given),x,1,32µM*,-1%[46.1 µM]
Cc1cc(C)c2c(CC(=O)Nc3ccc(F)cc3)coc2c1,u,-17,-13%,u
CC(Cc1cccc(C(F)(F)F)c1)NCCCc1ccccc1 (stereo not given),x,x,20µM*,x
